According to ChEMBL document CHEMBL4513146, “CO-ADD screening of Karazin Kharkiv National University (Ukraine) compounds”:
Results with a measured potency or affinity are listed apart.

Columns and labels:
Klebsiella pneumoniae = conditions: Concentration 32 ug.mL-1;; ASSAY_TEST Inhibition of Bacterial Growth; detection method Absorption (OD600); MEDIA CAMHB; plate type 384well; NBS; CORNING #3640; time 18 hr
Candida albicans = conditions: Concentration 32 ug.mL-1; ASSAY_TEST Inhibition of Fungal Growth; detection method Absorption (OD530)
Cryptococcus neoformans = conditions: Concentration 32 ug.mL-1; ASSAY_TEST Inhibition of Fungal Growth; detection method Resazurin; Absorption (OD600-OD570); plate type 384well; NBS; CORNING #3640

Structure (SMILES) | Inhibition (Klebsiella pneumoniae) [%] | Inhibition (Candida albicans) [%] | Inhibition (Cryptococcus neoformans) [%]
Cc1ccc(Cl)cc1NC(=O)Cn1nc2c(N3CCOCC3)nc3ccccc3n2c1=O | 0.47 | 3.17 | -17.81
Cc1nnc2c(=O)n(CC(=O)Nc3ccc(Cl)cc3)c3ccccc3n12 | 4.43 | -0.59 | -11.19
O=C(Cn1nc2c(Oc3ccccc3)nccn2c1=O)Nc1ccccc1C(F)(F)F | 6.19 | 0.13 | -8.9
Cc1cc(C)cc(Nc2nc(C)cc3nn(CC(=O)NC4CCCCC4)c(=O)n23)c1 | 13.04 | 1.39 | -8.46
O=C(CCc1nnc2c(N3CCCCC3)nc3ccccc3n12)NCCc1ccc(Cl)cc1 | 17.22 | 2.39 | -25.04
CN(C)c1nc2ccccc2n2c(=O)n(CC(=O)Nc3ccc4c(c3)OCO4)nc12 | 0.98 | -0.89 | -12.71
Cc1ccc(C)c(NC(=O)Cn2nc3c(SCc4ccc(Cl)cc4)nccn3c2=O)c1 | 13.13 | 3.07 | -22.73
Cc1cccc(Sc2nccn3c(=O)n(CC(=O)N4CCN(c5ccccc5)CC4)nc23)c1 | 4.67 | 0.98 | -15.76
Cc1cc(Br)ccc1NC(=O)Cn1nc2c(SC3CCCCC3)nccn2c1=O | 10.86 | 1.51 | -21.25
Cc1ccc(-c2cc3c4nn(CC(=O)Nc5ccc6c(c5)OCCO6)c(=O)n4ccn3n2)cc1C | 12.57 | 1.55 | -15.09
